From PubChem BioAssay AID743449 (Broad Institute, 2014)
Among all 9,900 compounds or so, about 90 (0.9%) were called active. Another 2% or so got no clear call; they are omitted.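 How the source made its calls: active means mean normalized replicate activity at least 50 and at least half of replicates each reaching 50; inconclusive means only one of the two criteria met; inactive means neither criterion met.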 This excerpt belongs to a sample that is enriched for actives.

test: YAP1 pathway inhibitors via CTGF transcript, primary screen, DLD1 colon cancer cells, RT-qPCR, single point (AID 743449); settings: DLD1 CTGF mRNA qPCR, 24 h; at 12.5 µM; hits give high values;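 further: 0% = neutral control wells and 100% = dasatinib control wells; higher means stronger suppression of CTGF expression like dasatinib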

Row | SMILES | inhibition
1 | O=C(Nc1ccc2c(c1)[C@@H]1C[C@H](CC(=O)N3CCc4ccccc4C3)O[C@H](CO)[C@@H]1O2)c1ccc2c(c1)OCO2 | -19.3% (inactive)
2 | O=C(Nc1ccc2c(c1)[C@H]1C[C@H](CC(=O)N3CCc4ccccc4C3)O[C@H](CO)[C@H]1O2)c1ccc2c(c1)OCO2 | 17% (inactive)
3 | COc1ccc(S(=O)(=O)N(C)C[C@H]2Oc3ccc(NC(=O)Nc4ccc(C(F)(F)F)cc4)cc3C(=O)N([C@@H](C)CO)C[C@@H]2C)cc1 | -95.1% (inactive)
4 | C[C@@H](NC(=O)C[C@@H]1C[C@H]2c3cc(NS(=O)(=O)c4ccc(F)cc4)ccc3O[C@H]2[C@@H](CO)O1)c1ccccc1 | -0.447% (inactive)
5 | COc1ccc(S(=O)(=O)Nc2ccc3c(c2)C(=O)N([C@@H](C)CO)C[C@H](C)[C@@H](CN(C)S(=O)(=O)c2ccc(Cl)cc2)OCCCC[C@@H](C)O3)cc1 | 50.6% (active)
6 | O=C(CN1CCOCC1)N1CC[C@@H]2[C@H](CO)Nc3ccc(-c4ccccc4F)cc3[C@@H]21 | -17.8% (inactive)
7 | C[C@H]1CN([C@@H](C)CO)C(=O)c2cc(-c3ccncc3)cnc2O[C@@H]1CN(C)C(=O)CN1CCOCC1 | 4.89% (inactive)
8 | Cc1ccc(S(=O)(=O)N[C@@H]2C=C[C@@H](CC(=O)NCc3ccc(Cl)c(Cl)c3)O[C@H]2CO)cc1 | 31% (inactive)
9 | Cn1cnc(S(=O)(=O)N[C@@H]2CC[C@H](CC(=O)NCC3CCCCC3)O[C@H]2CO)c1 | -20.2% (inactive)
10 | CCc1nc(N2[C@H](CO)[C@@H](c3ccccc3-c3ccc(F)cc3)[C@@H]2C#N)sc1C | 55.4% (active)
11 | O=C(C[C@H]1CC[C@H]2[C@@H](COC[C@@H](O)CN2C(=O)c2ccc3c(c2)OCO3)O1)NC1CCC1 | 11% (inactive)
12 | CO[C@@H](CN(C)Cc1cc(F)ccc1F)[C@@H](C)CN([C@H](C)CO)S(=O)(=O)c1ccc(C)cc1 | 14.9% (inactive)
13 | O=C(C[C@@H]1C=C[C@H](NC(=O)c2cnccn2)[C@H](CO)O1)NCc1ccccc1F | 7.69% (inactive)
14 | COc1ccc([C@@H]2C/C=C\C[C@@H](c3ccc4c(c3)OCO4)NC(=O)[C@H](c3ccccc3)CC(=O)N2)c(OC)c1 | 31% (inactive)
15 | C[C@H](CO)N1C[C@H](C)[C@@H](CN(C)S(C)(=O)=O)Oc2ncc(-c3ccc(F)cc3)cc2C1=O | 15.8% (inactive)
16 | COc1ccc([C@H]2C/C=C\C[C@H](c3ccc4c(c3)OCO4)NC(=O)[C@H](c3ccccc3)CC(=O)N2)c(OC)c1 | -62.1% (inactive)
17 | C[C@@H]1CN([C@H](C)CO)C(=O)c2ccccc2-c2ccccc2CO[C@@H]1CN(C)C(=O)Nc1ccc(-c2ccccc2)cc1 | 39.6% (inactive)
18 | CCN1Cc2cc(C(=O)Nc3nccs3)nc(-c3cccc(C4=CCCC4)c3)c2[C@H]1CCO | -15.8% (inactive)
19 | O=C(Nc1ccc(-c2ccccc2)cc1)[C@H]1[C@H](CO)[C@H]2Cn3c(cccc3=O)[C@H]2N1CC1CCOCC1 | 14.4% (inactive)
20 | Cc1cccc(-c2ccc([C@@H]3[C@@H](CO)N4CCCCN(S(=O)(=O)c5ccccc5F)C[C@H]34)cc2)c1 | 15.5% (inactive)

Row | SMILES | inhibition
21 | C/C=C/c1ccc2c(c1)[C@@H]1[C@@H](CCN1S(=O)(=O)c1ccccc1OC)[C@H](CO)N2C | -5.93% (inactive)
22 | O=S(=O)(Cc1ccccc1)N1CC2(C1)[C@H](c1ccccc1)[C@H](CO)N2CC1CCCC1 | 63.5% (active)
23 | C[C@@H]1CN([C@H](C)CO)C(=O)CCCn2nncc2CO[C@@H]1CN(C)C(=O)c1cc(-c2ccccc2)on1 | 66% (active)
24 | C[C@H](CO)N1C[C@H](C)[C@@H](CN(C)S(=O)(=O)c2ccc([N+](=O)[O-])cc2)OCc2ccccc2-c2c(n(C)c3ccccc23)C1=O | 63.8% (active)
25 | Cc1ccccc1-c1ccc([C@H]2[C@@H](CO)N3CCCCN(S(=O)(=O)Cc4ccccc4)C[C@@H]23)cc1 | 66% (active)
26 | CN1c2ccc(Br)cc2[C@@H]2[C@@H](CCN2S(=O)(=O)c2ccccc2F)[C@@H]1CO | 9.29% (inactive)
27 | CO[C@@H](CN(C)S(=O)(=O)c1ccc(C)cc1)[C@H](C)CN([C@H](C)CO)S(=O)(=O)c1cccc(Cl)c1 | 93.3% (active)
28 | CO[C@H]1CN(C)C(=O)c2ccc(NC(=O)c3nc4ccccc4s3)cc2OC[C@@H](C)N(Cc2cccnc2)C[C@@H]1C | 1.26% (inactive)
29 | COc1cccc(NC(=O)C[C@@H]2CC[C@@H]3[C@H](COc4ccc(NS(=O)(=O)c5cccc(F)c5)cc4C(=O)N3C)O2)c1 | -76.5% (inactive)
30 | C[C@@H]1CN([C@@H](C)CO)C(=O)c2ccccc2-c2ccccc2CO[C@H]1CN(C)C(=O)Nc1cccc(C(F)(F)F)c1 | 64.7% (active)
31 | O=C(C[C@H]1CC[C@H]2[C@@H](COC[C@@H](O)CN2C(=O)Nc2ccccc2)O1)NCc1ccccc1F | 8.8% (inactive)
32 | O=C([C@@H]1[C@@H](CO)[C@@H]2Cn3c(ccc(-c4ccc(F)cc4)c3=O)[C@@H]2N1Cc1cocn1)N1CCCCC1 | -1.91% (inactive)
33 | C[C@H](CO)N1C[C@H](C)[C@@H](CN(C)C(=O)c2cc(-c3ccccc3)on2)OCc2cnnn2CCCC1=O | -12.2% (inactive)
34 | O=C(C1CCOCC1)N1CC[C@@H]2[C@@H](CO)Nc3ccc(-c4cccc(F)c4)cc3[C@@H]21 | -12.5% (inactive)
35 | COc1ccc(-c2ccc([C@@H]3[C@@H](CO)N4C(=O)CN(C(=O)Cc5ccccn5)C[C@@H]34)cc2)cc1 | 16.8% (inactive)
36 | CNC[C@@H]1Oc2c(NC(=O)Nc3cccc4ccccc34)cccc2C(=O)N([C@@H](C)CO)C[C@H]1C | 17% (inactive)
37 | CCCN1C[C@H](C)[C@H](OC)CN(C)C(=O)c2ccc(NS(=O)(=O)c3cn(C)cn3)cc2OC[C@H]1C | -8.06% (inactive)
38 | C[C@@H]1CN([C@H](C)CO)C(=O)CCCn2nncc2CO[C@H]1CN(C)Cc1ccc(C(=O)Nc2ccccc2N)cc1 | -132% (inactive)
39 | CC(C)(C)S(=O)N1Cc2cc(C(=O)NCc3ccc4c(c3)OCO4)nc(-c3cccc(-c4cc5ccccc5o4)c3)c2[C@H]1CCO (some centres undefined) | 20.7% (inactive)
